Assay results published in PubChem BioAssay (NCATS).
Inconclusive results are not listed. Active and inactive are the calls of the source. Calls come from the whole dose curve; as a rule, active = well fitted cell-killing curve with a large enough effect; inconclusive = small, poorly fitted or top-dose-only effect, or effect the other way; inactive = flat fitted curve, though single readings scatter.

Columns and labels:
Assay in all cases: Primary qHTS to identify gynecologic anti-cancer compounds using libraries of approved drugs and bioactive compounds (AID 1345084); note: nearly all actives have a fitted effect of over 55% in size
Es-2 = settings: Gynecologic cancer cell panel viability, ATPlite luminescence, 48 h; series mostly up to 57.5 µM
Summary of the method: (§1)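 Cytotoxicity screen measuring ATP content by luciferase luminescence. Each compound is applied at five concentrations for 48 h at 37 C with 5% CO2.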

HeLa = settings: Gynecologic cancer cell panel viability, ATPlite luminescence, 48 h; series mostly up to 57.5 µM
Summary of the method: as §1

Hek293T = settings: Gynecologic cancer cell panel viability, ATPlite luminescence, 48 h, control line for the selectivity index; series mostly up to 57.5 µM
Summary of the method: as §1

JEG-3 = settings: Gynecologic cancer cell panel viability, ATPlite luminescence, 48 h; series mostly up to 57.5 µM
Summary of the method: as §1

OV90 = settings: Gynecologic cancer cell panel viability, ATPlite luminescence, 48 h; series mostly up to 57.5 µM
Summary of the method: as §1

PA-1 = settings: Gynecologic cancer cell panel viability, ATPlite luminescence, 48 h; series mostly up to 57.5 µM
Summary of the method: as §1

SKOV3 = settings: Gynecologic cancer cell panel viability, ATPlite luminescence, 48 h; series mostly up to 57.5 µM
Summary of the method: as §1

Tov-21-G = settings: Gynecologic cancer cell panel viability, ATPlite luminescence, 48 h; series mostly up to 57.5 µM
Summary of the method: as §1

Tov112D = settings: Gynecologic cancer cell panel viability, ATPlite luminescence, 48 h; series mostly up to 57.5 µM
Summary of the method: as §1
% is set by controls: 0 for no effect and ±100 for the full control effect.

C=CC(C)(O)CO[C@@H]1O[C@H](CO)[C@@H](O)[C@H](O)[C@H]1O (stereo not given in full)
inactive: Potency (Es-2) | Potency (HeLa) | Potency (Hek293T) | Potency (JEG-3) | Potency (OV90) | Potency (PA-1) | Potency (SKOV3) | Potency (Tov-21-G) | Potency (Tov112D)

C=CC1C(O[C@@H]2O[C@H](CO)[C@@H](O)[C@H](O)[C@H]2O)OC=C(C(=O)OC)C1CC(=O)O (stereo not given in full)
inactive: Potency (Es-2) | Potency (HeLa) | Potency (Hek293T) | Potency (JEG-3) | Potency (OV90) | Potency (PA-1) | Potency (SKOV3) | Potency (Tov-21-G) | Potency (Tov112D)

C=C1CC2C3(C)C(OC(C)=O)CC(=O)OC(C)(C)C3C(O)C(OC(C)=O)C2(C)C2C(=O)OC(C)C(=O)C12C (stereo not given)
inactive: Potency (Es-2) | Potency (HeLa) | Potency (Hek293T) | Potency (JEG-3) | Potency (OV90) | Potency (PA-1) | Potency (SKOV3) | Potency (Tov-21-G) | Potency (Tov112D)

COc1c2c(c(C)c3c1C(=O)OC3)OC1(C)CC(O)C3(O)C(C)(C)OC(=O)CCC3(C)C1C2 (stereo not given)
inactive: Potency (Es-2) | Potency (HeLa) | Potency (Hek293T) | Potency (JEG-3) | Potency (OV90) | Potency (PA-1) | Potency (SKOV3) | Potency (Tov-21-G) | Potency (Tov112D)

CC1=CCC2C(C)(CO)CCCC2(C)C1CC12OC1C(O)C(CO)=CC2O (stereo not given)
inactive: Potency (Es-2) | Potency (HeLa) | Potency (Hek293T) | Potency (JEG-3) | Potency (OV90) | Potency (PA-1) | Potency (SKOV3) | Potency (Tov-21-G) | Potency (Tov112D)

CC1(C)CC[C@]2(C(=O)O)CC[C@]3(C)C(=CCC4[C@@]5(C)C[C@@H](O)[C@H](O)C(C)(C)C5CC[C@]43C)[C@@H]2[C@@H]1O (stereo not given in full)
inactive: Potency (Es-2) | Potency (HeLa) | Potency (Hek293T) | Potency (JEG-3) | Potency (OV90) | Potency (PA-1) | Potency (SKOV3) | Potency (Tov-21-G) | Potency (Tov112D)

C=C1C(=O)O[C@H]2[C@H]1[C@@H](OC(=O)C(C)CO)C[C@@]1(C)[C@H](O)CCC(=O)[C@H]21 (stereo not given in full)
inactive: Potency (Es-2) | Potency (HeLa) | Potency (Hek293T) | Potency (JEG-3) | Potency (OV90) | Potency (PA-1) | Potency (SKOV3) | Potency (Tov-21-G) | Potency (Tov112D)

OC[C@H]1O[C@@H](OC(CCCCc2ccc(O)cc2)CCc2ccc(O)cc2)[C@H](O[C@@H]2OC[C@](O)(CO)[C@H]2O)[C@@H](O)[C@@H]1O (stereo not given in full)
inactive: Potency (Es-2) | Potency (HeLa) | Potency (Hek293T) | Potency (JEG-3) | Potency (OV90) | Potency (PA-1) | Potency (SKOV3) | Potency (Tov-21-G) | Potency (Tov112D)

O=C(/C=C/c1ccc(O)cc1)OC[C@H]1O[C@@H](OC(=O)/C=C/c2ccccc2)[C@H](O)[C@@H](O)[C@@H]1O
inactive: Potency (Es-2) | Potency (HeLa) | Potency (Hek293T) | Potency (JEG-3) | Potency (OV90) | Potency (PA-1) | Potency (SKOV3) | Potency (Tov-21-G) | Potency (Tov112D)

CC1(C)CCC2(C(=O)OC3OC(COC4OC(CO)C(O)C(O)C4O)C(O)C(O)C3O)CCC3(C)C(=CCC4C5(C)CCC(O)C(C)(C(=O)O)C5CCC43C)C2C1O (stereo not given)
inactive: activity change, negative = cytotoxicity (Es-2) 4.39% [at 11.6 µM] | activity change, negative = cytotoxicity (HeLa) -15.3% [at 11.6 µM] | activity change, negative = cytotoxicity (Hek293T) 4.46% [at 11.6 µM] | activity change, negative = cytotoxicity (JEG-3) -2.36% [at 11.6 µM] | activity change, negative = cytotoxicity (OV90) 0.278% [at 11.6 µM] | activity change, negative = cytotoxicity (PA-1) -2.93% [at 11.6 µM] | activity change, negative = cytotoxicity (SKOV3) 21% [at 11.6 µM] | activity change, negative = cytotoxicity (Tov-21-G) 0.669% [at 11.6 µM] | activity change, negative = cytotoxicity (Tov112D) -1.2% [at 11.6 µM]

CC(=O)OC[C@]12[C@H](OC(C)=O)C(=O)[C@@H]3[C@@H](OC(C)=O)[C@@]14O[C@@]3(C)COC(=O)c1cccnc1[C@@H](C)[C@H](C)C(=O)O[C@@H]([C@H](OC(C)=O)[C@@H]2OC(C)=O)[C@]4(C)O
inactive: Potency (Es-2) | Potency (HeLa) | Potency (Hek293T) | Potency (JEG-3) | Potency (OV90) | Potency (PA-1) | Potency (SKOV3) | Potency (Tov-21-G) | Potency (Tov112D)

Clc1ccc(CN[C@H]2CCN(c3ncc(Br)cn3)C2)c(Cl)c1
inactive: Potency (Es-2) | Potency (HeLa) | Potency (Hek293T) | Potency (JEG-3) | Potency (OV90) | Potency (PA-1) | Potency (SKOV3) | Potency (Tov-21-G) | Potency (Tov112D)

CC1(C)C(=O)N2c3ccccc3[C@]3(CC(n4cnc5ccccc5c4=O)C(=O)O3)[C@H]2N1O (stereo not given in full)
inactive: Potency (Es-2) | Potency (HeLa) | Potency (Hek293T) | Potency (JEG-3) | Potency (OV90) | Potency (PA-1) | Potency (SKOV3) | Potency (Tov-21-G) | Potency (Tov112D)

OC[C@H]1O[C@@H](Oc2cc(O)cc(-c3cc4ccc(O)cc4o3)c2)[C@H](O)[C@@H](O)[C@@H]1O
inactive: Potency (Es-2) | Potency (HeLa) | Potency (Hek293T) | Potency (JEG-3) | Potency (OV90) | Potency (PA-1) | Potency (SKOV3) | Potency (Tov-21-G) | Potency (Tov112D)

NCc1c[nH]c(=S)n1C1CCc2c(F)cc(F)cc2C1 (stereo not given)
inactive: Potency (Es-2) | Potency (HeLa) | Potency (Hek293T) | Potency (JEG-3) | Potency (OV90) | Potency (PA-1) | Potency (SKOV3) | Potency (Tov-21-G) | Potency (Tov112D)
